Bioassay records (PubChem)
The list is not random: actives were taken first. Their share in the collection is about 2.9%.
Pf gamet viab – late stage P. falciparum gametocyte viability inhibitors, primary screen, ATP luminescence, HTS; actives 0.065% (n = 150,000); AID 743093, 2013; P. falciparum stage V gametocytes, 24 h; inhibition, % at 10.9 µM;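 active means inhibition above the mean plus 3 SD of compounds within the control limits, set per campaign, cut at about 38% in these data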
Mcl1 Noxa PPI – Mcl-1/Noxa binding inhibitors, primary screen, biochemical, TR-FRET, 1536-well; TR-FRET Mcl-1/Noxa peptide binding, 2 h; inhibition, % at 21.7 µM; AID 1022, 2008; Induced myeloid leukemia cell differentiation protein Mcl-1 (Homo sapiens), Q07820; actives 1.5% (n = 220,000);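 active means compounds that cut the protein-peptide binding signal by more than 50% relative to plate controls in a single-dose test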;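 further: His-tagged Mcl-1 with rhodamine Noxa BH3 peptide and terbium anti-His antibody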
Target sequence (Q07820 whole entry, looked up): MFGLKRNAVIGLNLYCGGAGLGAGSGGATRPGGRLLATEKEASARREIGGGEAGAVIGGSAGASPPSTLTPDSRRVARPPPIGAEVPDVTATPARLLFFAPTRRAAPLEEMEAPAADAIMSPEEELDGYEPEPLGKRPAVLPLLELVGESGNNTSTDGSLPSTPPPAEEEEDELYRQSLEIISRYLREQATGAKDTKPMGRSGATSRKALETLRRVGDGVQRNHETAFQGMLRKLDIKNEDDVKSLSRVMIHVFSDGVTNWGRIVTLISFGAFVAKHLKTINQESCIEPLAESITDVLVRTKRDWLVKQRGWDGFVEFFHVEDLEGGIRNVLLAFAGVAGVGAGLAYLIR
14-3-3 Bad inh – inhibitors of 14-3-3 zeta/Bad binding, primary screen, biochemical, TR-FRET, bovine 14-3-3 zeta | 14-3-3 protein zeta/delta (Bos taurus), P63103 | TR-FRET 14-3-3zeta/Dy647-pBad peptide displacement, 1 h | inhibition, % at 21.7 µM | actives 0.71% (n = 220,000);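 active means inhibition above about 70%, limit read from the data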
Target sequence (P63103 whole entry, looked up): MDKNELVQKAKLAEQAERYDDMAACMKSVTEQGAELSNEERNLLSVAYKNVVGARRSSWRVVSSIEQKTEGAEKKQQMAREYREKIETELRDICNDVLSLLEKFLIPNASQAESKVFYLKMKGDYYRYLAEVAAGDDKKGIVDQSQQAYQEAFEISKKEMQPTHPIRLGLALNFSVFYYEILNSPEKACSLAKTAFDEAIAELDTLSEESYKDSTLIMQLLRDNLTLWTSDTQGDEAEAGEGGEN
Mcl-1 Bim block – inhibitors of Bim peptide binding to Mcl-1, primary screen, biochemical, bead-based flow cytometry, multiplex; AID 1009, 2008; actives 0.1% (n = 190,000); inhibition, % at 10 µM; Bim peptide-Mcl-1 binding; Induced myeloid leukemia cell differentiation protein Mcl-1 (Homo sapiens), Q07820; in the data active means inhibition above about 40%
Hck Nef HTS – inhibitors of Nef-activated human Hck kinase, primary screen, biochemical, Z-Lyte FRET, 384-well, Hck-YEEI; Recombinant Hck-YEEI plus Nef, Z-Lyte FRET kinase assay; inhibition, % at 20 µM; actives 0.68% (n = 220,000);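 active means Hck-Nef kinase inhibition above about 50%, limit read from the data; inactive means inhibition below that limit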
Mcl1 Bid PPI – Mcl-1/Bid binding inhibitors, primary screen, biochemical, TR-FRET, 1536-well. TR-FRET Mcl-1/Bid-Dy647 peptide binding. actives 0.97% (n = 220,000). inhibition, % at 21.7 µM;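 active means compounds that cut the binding signal by more than half at the single screening dose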;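 further: His-tagged Mcl-1 with europium anti-His antibody binding Bid BH3 peptide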
A number is an active result; . = inactive; / = not tested or not shown; [ ] = another dose, or the depositor's remark.

SMILES	Pf gamet viab	Mcl1 Noxa PPI	14-3-3 Bad inh	Mcl-1 Bim block	Hck Nef HTS	Mcl1 Bid PPI
COc1ccc2[nH]c3c(C)c4ccncc4c(C)c3c2c1	/	85.6	.	/	.	.
COc1cccc2c(=O)c3c(cnn3C)n(C)c12	.	.	.	.	88	.
CCn1c(C)cc(/C=C2\NC(=O)N(CC(=O)Nc3cccc(C)c3)C2=O)c1C	/	.	.	.	.	.
CCOC(=O)c1ccc(Nc2ccc(-c3ccc(OC)c(OC)c3)nn2)cc1	.	.	81	.	.	.
Cc1ccccc1C(=O)Nc1ccc(C(=O)N/N=C/c2ccc(O)c(Br)c2)cc1	.	57.7	.	.	.	.
O=C(Nc1nc2c(s1)CCCC2)Oc1ccccc1	.	/	.	.	.	.
COc1ccc(CN(C(=O)Cc2cccs2)C(C(=O)NC2CCCC2)c2ccncc2)cc1 (centres undefined)	/	.	.	.	.	.
Cc1ccc(C(=O)N/C(=C\c2ccc(Cl)cc2)C(=O)NCCCN2CCOCC2)cc1	.	.	.	.	.	.
Cn1c(NC(=O)Cc2ccc(F)cc2)cc(=O)n(C)c1=O	/	.	.	.	.	65
CC(C)C1Nc2ccc(C(=O)O)cc2C2C=CCC21 (centres undefined)	.	.	.	.	.	.
COc1ccc(CN2CCCCC2C(=O)Nc2ccc(OC)c(OCC(C)C)c2)cc1OC (centres undefined)	/	.	.	.	.	.
O=C(COc1ccc(Cl)cc1Cl)Nc1c(-c2cccs2)nc2ccccn12	.	52	.	.	.	.
O=C(O)/C(=C\c1cccc([N+](=O)[O-])c1)c1ccc(S(=O)(=O)N2CCCCC2)s1	.	.	.	/	.	.
CC[n+]1ccc(/C=C2\Sc3ccccc3N2CCCS(=O)(=O)[O-])c2ccccc21	.	.	.	.	.	.
CCc1nn2cc(C(=O)c3ccccc3O)cnc2c1-c1ccc(F)cc1	.	.	.	.	.	.
Cc1ccc(C)c(S(=O)(=O)Nc2cc(SCC(=O)O)c(O)c3ccccc23)c1	/	79	84[fluorescence artefact?]	.	.	.
COc1ccc(NC(=O)c2noc3c2CCC3)cc1	.	.	.	.	.	.
COc1ccc(NC(=O)CN2CCN(c3ccccc3F)CC2)cc1	.	.	.	.	.	.
Cc1nnc(Sc2cc(C(=O)NC3CC3)c3ccccc3n2)s1	.	.	.	/	.	98.6
O=C(CCNC(=O)c1ccco1)Nc1ccc(Cl)cc1	.	.	.	.	.	.
CC1=C(C(=O)N(C)CCC#N)C2(CCCCC2)OC1=O	/	.	.	.	.	.
CNc1cccccc1=S	.	58	.	.	.	.
O=c1[nH]c2c(c(=O)[nH]1)CCC2	.	.	.	.	.	.
CCn1c(-c2cc3c(C(F)(F)F)nn(C)c3s2)n[nH]c1=S	.	72	.	.	.	.
O=C(C(c1ccccc1)c1ccccc1)N1CCOCC1	.	.	.	.	.	.
SMILES	Pf gamet viab	Mcl1 Noxa PPI	14-3-3 Bad inh	Mcl-1 Bim block	Hck Nef HTS	Mcl1 Bid PPI
CCCC(=O)Nc1c2c(nc3ccccc13)N(c1ccccc1)CC2	/	.	.	.	.	.
CCOc1ccc(S(=O)(=O)Nc2cc(SCC(=O)O)c(O)c3ccccc23)cc1	.	/	/	/	/	/
Cc1ccc(S(=O)(=O)Nc2ccc(N=Nc3ccc(O)cc3)cc2)cc1	/	53	.	.	.	.
CCc1nc(N2CCN(Cc3ccc4c(c3)OCO4)CC2)c2oc3ccccc3c2n1	.	.	79.7	.	.	.
Fc1cccc(CN2CCCCCCC2)c1	.	.	78.3	.	.	.
COc1cccc(-c2nc(Oc3cccc(C)c3C)c3ccccc3n2)c1O	.	.	.	.	.	52
COc1ccccc1NC1=C(NC(C)=O)C(=O)c2ccccc2C1=O	.	78	.	.	.	.
COc1cc(/C=N/N2C(=O)CSC2=S)cc(Br)c1O	/	58	.	.	76	.
O=C(N/C(=C\c1cccnc1)C(=O)N1CCOCC1)c1ccco1	.	.	.	.	.	.
O=C1C2C3C=CC(CC3)C2C(=O)N1/N=C/c1ccc(O)c(O)c1 (centres undefined)	/	.	.	.	.	.
CCOc1cc(/C=N/NC(=O)C(OC)c2ccccc2)ccc1O (centres undefined)	.	/	/	/	/	/
COc1ccccc1OCCCCN1CCN(c2ccccc2OC)CC1	.	.	80.6	.	.	.
COc1ccc(N2C(=O)c3ccccc3NC2c2ccc(OC)c(Cn3nnc4ccccc43)c2)cc1 (centres undefined)	/	.	.	.	.	.
CCSc1nc2c(c(=O)[nH]c(=O)n2C)n1C/C=C(/C)Cl	.	.	.	.	.	.
COc1cc(C2N(c3cc(C)on3)C(=O)C3CCCN32)cc(OC)c1OC (centres undefined)	/	.	.	.	.	.
CN(c1cccc(NC(=O)Nc2cccc(Cl)c2)c1)S(C)(=O)=O	.	.	.	.	.	.
CNC(=O)COC(=O)/C=C/c1cccs1	.	.	.	.	.	.
CSC1=N/C(=C\c2ccccc2F)C(=O)S1	.	92	.	.	.	100
O=C(C1=C(O)C(=O)N(c2ncccn2)C1c1cccc(Cl)c1)c1ccco1 (centres undefined)	/	63.5	.	.	.	.
C1=CC2CCC1ON2c1ccccc1 (centres undefined)	/	.	.	.	.	.
COc1ccc(Oc2nnc(-c3ccc(C)cc3)c3ccccc23)cc1	/	.	88.6	.	.	.
C/C(=N\Nc1ccc([N+](=O)[O-])cc1)c1cccc(N)c1	.	.	.	.	.	.
CC(C)(C)NC(=O)Cn1nnnc1-c1nonc1N	/	.	.	.	.	.
CC(C)(C)C(=O)Nc1nc(C2CCCN2S(=O)(=O)c2ccc(Cl)cc2)cs1 (centres undefined)	/	.	71.3	.	.	.
CCCn1c(=N)c(C(=O)NCc2ccc3c(c2)OCO3)cc2c(=O)n3cccc(C)c3nc21	/	.	.	.	.	.
O=C(Nc1cc(C(F)(F)F)ccc1N1CCOCC1)c1ccccc1F	/	.	72.8	.	.	.
Cc1c(CN2CCC(CO)(CCOc3ccccc3)CC2)c(=O)n(-c2ccccc2)n1C	.	.	.	.	.	.
